Records with an inconclusive call do not appear. Activity calls are given as the source filed them. How the source made its calls: active means hit-call score of the fitted dose curve at least 0.9, where 1 is the maximum; inconclusive means response in the unintended direction; inactive means score below 0.9.
Biological target: human Acetylcholinesterase (AChE), ACHE (gene 43) (UniProt P22303)
Test: NVS_ENZ_hAChE: NovaScreen (NVS) Enzymatic Assay for human Acetylcholinesterase (AChE) (AID 2283129)
Summary of the method: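 Cell-free colorimetric enzyme-activity assay; compounds read 0.33 hour after dosing, loss of signal vs DMSO baseline. Primary screen in duplicate at 25 uM single concentration, with active compounds retested in concentration series.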

Sequence of human Acetylcholinesterase (AChE), ACHE (gene 43) (P22303 whole entry, looked up): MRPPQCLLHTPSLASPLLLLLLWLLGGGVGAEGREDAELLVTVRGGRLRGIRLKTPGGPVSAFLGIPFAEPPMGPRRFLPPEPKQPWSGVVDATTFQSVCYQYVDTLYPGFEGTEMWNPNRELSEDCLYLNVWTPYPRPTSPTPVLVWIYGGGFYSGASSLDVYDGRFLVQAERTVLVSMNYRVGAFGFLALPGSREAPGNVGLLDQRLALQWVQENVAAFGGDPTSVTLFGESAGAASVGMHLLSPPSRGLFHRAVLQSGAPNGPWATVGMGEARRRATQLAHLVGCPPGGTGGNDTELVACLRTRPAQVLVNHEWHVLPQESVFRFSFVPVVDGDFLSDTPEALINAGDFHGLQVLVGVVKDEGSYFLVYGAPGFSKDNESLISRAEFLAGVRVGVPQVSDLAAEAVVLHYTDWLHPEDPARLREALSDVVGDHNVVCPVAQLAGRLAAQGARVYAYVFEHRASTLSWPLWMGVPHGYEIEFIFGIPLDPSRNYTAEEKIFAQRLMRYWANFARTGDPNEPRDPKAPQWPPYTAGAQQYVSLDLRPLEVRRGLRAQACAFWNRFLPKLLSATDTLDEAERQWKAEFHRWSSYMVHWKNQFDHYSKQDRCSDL

Structure (SMILES)	outcome	AC50
CCCCCCCCOC(=O)c1ccccc1C(=O)OCCCCCCCC	inactive	
Oc1ccc(C(c2ccc(O)cc2)(C(F)(F)F)C(F)(F)F)cc1	inactive	
C[C@]12CCC(=O)C=C1CC[C@@H]1[C@@H]2CC[C@]2(C)C(=O)CC[C@@H]12	inactive	
CCCCCCCCCC[N+](C)(C)CCCCCCCCCC		12.4 µM (active)

Biological target: human AMP-activated Protein Kinase, alpha 1 (AMPKa1), PRKAA1 (gene 5562) (UniProt Q13131)
Test: NVS_ENZ_hAMPKa1: NovaScreen (NVS) Enzymatic Assay for human AMP-activated Protein Kinase, alpha 1 (AMPKa1) (AID 2283130)
Summary of the method: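 Recombinant human AMPKα1 activity was measured cell-free by fluorescent substrate conversion with electrophoretic mobility-shift separation, 1 h after dosing. Duplicate single-point screening was at 25 uM; actives (≥30% inhibition) were retested in concentration-response up to 50 uM.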

Sequence of human AMP-activated Protein Kinase, alpha 1 (AMPKa1), PRKAA1 (gene 5562) (Q13131 whole entry, looked up): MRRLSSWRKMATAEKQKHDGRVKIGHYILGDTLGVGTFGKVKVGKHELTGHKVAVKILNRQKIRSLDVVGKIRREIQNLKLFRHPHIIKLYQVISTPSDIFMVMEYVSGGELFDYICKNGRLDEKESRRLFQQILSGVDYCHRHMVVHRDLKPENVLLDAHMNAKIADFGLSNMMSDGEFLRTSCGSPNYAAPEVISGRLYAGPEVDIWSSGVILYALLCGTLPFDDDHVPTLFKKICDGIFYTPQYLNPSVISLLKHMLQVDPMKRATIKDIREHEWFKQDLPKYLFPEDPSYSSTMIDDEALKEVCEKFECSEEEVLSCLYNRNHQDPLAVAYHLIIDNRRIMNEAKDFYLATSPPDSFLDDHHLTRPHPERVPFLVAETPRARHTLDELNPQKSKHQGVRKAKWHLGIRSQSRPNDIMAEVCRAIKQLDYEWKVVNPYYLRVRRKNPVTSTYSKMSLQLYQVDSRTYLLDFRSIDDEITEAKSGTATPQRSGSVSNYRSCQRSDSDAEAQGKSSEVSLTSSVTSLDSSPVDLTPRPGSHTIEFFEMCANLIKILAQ

Structure (SMILES)	outcome	AC50
CC1=C2C[C@H]3[C@@H](CC=C4C[C@@H](O)CC[C@@]43C)[C@@H]2CC[C@]12O[C@@H]1C[C@H](C)CN[C@H]1[C@H]2C	inactive	
CC#Cc1cc(C)nc(Nc2ccccc2)n1	inactive	
O=S(=O)(O)C(F)(F)C(F)(F)C(F)(F)C(F)(F)C(F)(F)C(F)(F)F	inactive	
CCCN(CCC)N=O	inactive	
Oc1ccc(C(c2ccc(O)cc2)(C(F)(F)F)C(F)(F)F)cc1		13.5 µM (active)
O=C(O)C(F)(F)C(F)(F)C(F)(F)C(F)(F)C(F)(F)C(F)(F)C(F)(F)C(F)(F)F		36.7 µM (active)
CC(C)C(=O)OCC(C)(C)C(OC(=O)C(C)C)C(C)C (configuration not stated)	inactive	
O=C(O)C(F)(F)C(F)(F)C(F)(F)C(F)(F)C(F)(F)F	inactive	

Source: PubChem BioAssay (EPA / NIEHS)
